Inconclusive results are not listed. Active and inactive are the calls of the source. The call rests on the fitted dose curve; in most records, active means well fitted inhibition curve with a large enough effect; inconclusive means small, poorly fitted or top-dose-only effect; inactive means flat fitted curve, though single readings scatter. Starred links: 1 amine or outer side, 2 acyl side, 3 side chain; linkers in the order of their positions; H or OH if unused. Positions of bridges follow the written chain, without caps; N, C: chain ends. Non-standard residues stand in square brackets, D forms with d. Residues, ends and D or L forms follow the SMILES beside them. Chains are numbered I, II in the order given. *: point of attachment. Actinocin(9to1) = Cc1c2oc3c(C)ccc(C(=O)[*:1])c3nc-2c(C(=O)[*:2])c(N)c1=O; NMeV = CN[CH](C(=O)O)C(C)C; Nva = CCC[C@H](N)C(=O)O; Cbz = O=C(OCc1ccccc1)*; Sar = CNCC(=O)O

In the assay the test system is Zika virus NS2B-NS3 protease. Put plainly: Primary screen GU AMC qHTS for Zika virus inhibitors (AID 1347154).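 Further: 0% = no-inhibitor control and -100% = no-enzyme control; nearly all actives have a fitted effect of over 70% in size.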 As to conditions: Zika NS2B-NS3 unlinked protease, AMC fluorogenic substrate; series mostly up to 54.1 µM; activity change, negative = inhibition: at the top concentration. Summed up: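 Fluorogenic AMC-substrate cleavage by noncovalent NS2B-NS3 protease complex (25 nM, pH 8.0 Tris buffer with Tween 20) followed for 15 minutes at room temperature (~20% conversion). Percent inhibition from ex340/em450 signal change, fitted by 4-parameter Hill equation.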
In the case of `O=C(Nc1cccc(Nc2ncc(Br)c(NCCc3cnc[nH]3)n2)c1)N1CCCC1`, the “activity change, negative = inhibition” value is 3.32% (inactive).
As to `CCC[C@@H](C=O)NC(=O)[C@H](CC(C)C)NC(=O)[C@H](CC(C)C)NC(=O)OCc1ccccc1` (Cbz-Leu-Leu-[Nva]-aldehyde), the “activity change, negative = inhibition” value is -2.86% (inactive).
On the same count and under the same terms, the figure for `Cn1c(Nc2ccc(C(F)(F)F)cc2)nc2cc(Oc3ccnc(-c4ncc(C(F)(F)F)[nH]4)c3)ccc21` is -6.03% (inactive); for `N#CC(=C(N)Sc1ccc(N)cc1)c1ccccc1C(F)(F)F` it is -2.86% (inactive).
Same read-out and setting: the figure for `FC(F)(F)c1ccc(Nc2nc3ccc(Oc4ccnc(-c5ncc(C(F)(F)F)[nH]5)c4)cc3[nH]2)cc1` is -12% (inactive).
On the same count and under the same terms, under `CC(C)(O)CC[C@@H](O)[C@](C)(O)[C@H]1CC[C@@]2(O)C3=CC(=O)[C@@H]4C[C@@H](O)[C@@H](O)C[C@]4(C)[C@@H]3CC[C@]12C` stands 2.63% (inactive).
For `Cc1cc(-c2nnc3n2CCCCC3)c(C)n1-c1ccccc1`, the “activity change, negative = inhibition” value is -3.36% (inactive).
Regarding `Cc1c2oc3c(C)ccc(C(=O)NC4C(=O)NC(C(C)C)C(=O)N5CCCC5C(=O)N(C)CC(=O)N(C)C(C(C)C)C(=O)OC4C)c3nc-2c(C(=O)NC2C(=O)NC(C(C)C)C(=O)N3CCCC3C(=O)N(C)CC(=O)N(C)C(C(C)C)C(=O)OC2C)c(N)c1=O` (stereo not given) (I: TVP[Sar][NMeV] / II: TVP[Sar][NMeV]; ester I:1-I:C, II:1-II:C; linker I:N-II:N via Actinocin(9to1); configuration not given here), the Potency entry was “inactive”.
`COc1cc(C(C)C)c(Oc2cnc(NC(CO)CO)nc2N)cc1I`: the “activity change, negative = inhibition” value was 1.4% (inactive).
With `CC(C)C[C@@H](C=O)NC(=O)[C@H](CC(C)C)NC(=O)[C@H](CC(C)C)NC(=O)OCc1ccccc1` (Cbz-Leu-Leu-Leu-aldehyde), the Potency result is “inactive”.

For the origin of these results see PubChem BioAssay (NCATS).
